GLP1R inv ag – acts as inverse agonist at human GLP-1 receptor; HEK293 GLP-1R CRE-luciferase, luminescence, 24 h; GLP-1R form is constitutively active; Potency, µM (highest dose often 38.3 µM), without a hit: at the highest dose activity change, negative = inhibition, most hits filed as inhibitors; 410,000 compounds, 1.6% hits; AID 624417; note: potency is the fitted concentration of half-maximal effect; % is set by controls: 0 for no effect and ±100 for the full control effect; nearly all actives have a fitted effect of over 55% in size
Target sequence (P43220 whole entry, looked up): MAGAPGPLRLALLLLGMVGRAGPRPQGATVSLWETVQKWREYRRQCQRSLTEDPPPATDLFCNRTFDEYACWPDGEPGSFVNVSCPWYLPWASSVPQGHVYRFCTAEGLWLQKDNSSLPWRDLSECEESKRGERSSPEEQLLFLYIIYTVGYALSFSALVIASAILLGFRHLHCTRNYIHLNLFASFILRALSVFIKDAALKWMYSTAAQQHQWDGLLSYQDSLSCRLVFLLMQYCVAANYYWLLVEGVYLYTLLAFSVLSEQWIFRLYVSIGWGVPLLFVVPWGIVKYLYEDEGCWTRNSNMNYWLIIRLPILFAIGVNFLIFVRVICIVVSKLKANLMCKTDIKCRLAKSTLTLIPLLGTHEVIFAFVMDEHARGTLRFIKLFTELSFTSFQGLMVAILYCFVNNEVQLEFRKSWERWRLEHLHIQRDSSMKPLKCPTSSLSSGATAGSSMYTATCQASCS
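Seeding at 200 cells/uL, 12 h culture, 24 hr compound treatment, then luciferase reagent and a luminescence read; cells are HEK293 stably expressing a constitutively active GLP-1R plus cAMP-responsive luciferase.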
HEK293 tox – cytotoxicity counter-screen for GLP-1 receptor inverse agonists | HEK293 cAMP-luciferase reporter cells, luminescence, 24 h | Potency, µM (series often up to 38.3 µM), inactives show at the highest dose activity change, negative = inhibition, actives largely listed as inhibitors | 410,000 compounds, 0.13% hits | AID 624418;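 note: loss of luciferase light is scored as toxicity; potency is the fitted concentration of half-maximal effect; % is set by controls: 0 for no effect and ±100 for the full control effect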
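Step one: seed cells (200 cells/uL, DMEM with 10% Nu serum, 1% pen-strep). Step two: 12-hour incubation at 37 deg C. Step three: pin 23 nL compound, incubate 24 hr. Step four: add luciferase reagent, read luminescence 12 min later.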
D3 ag – agonists of human D3 dopamine receptor | max activation, % | AID 652048 | P35462 | D3R DiscoveRx beta-arrestin cells, luminescence, 90 min | 410,000 compounds, 0.58% hits; in the data active = max activation above about 30%; note: 0% is about no effect
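Agonist mode: compounds and dopamine controls were applied to plated cells for 90 min at 37 degrees C after an overnight attachment at 1500 cells/well. Luminescent read-out followed 30 - 60 minutes at room temperature with DiscoveRx detection reagent.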
DRD3 antagonist – D3 dopamine receptor (human) antagonism | D3R cells, DiscoveRx beta-arrestin luminescence, antagonist mode; stronger effect = lower value | 360,000 compounds, 2.5% hits | max response, negative = inhibition, % | AID 652054 | P35462; in the data active = max response below about -50%; inconclusive = no clear call, values can overlap the other calls; note: % is set by controls: 0 for no effect and ±100 for the full control effect
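Cells plated overnight at 1500 cells/well, then exposed to library compounds with dopamine controls for 90 minutes at 37 degrees C. DiscoveRx reagent added for 30–60 minutes at room temperature; luminescence read, quantitative HTS format.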
ClpP mod – qHTS Assay for Activators of ClpP; 340,000 compounds, 1.9% hits; Potency, µM (highest dose often 57.5 µM), for the others: top-dose activity change, negative = active; purified B. subtilis ClpP, FRET peptide cleavage, 20 min; AID 651965, 2013; active = well fitted falling curve with a large enough effect; inconclusive = small, poorly fitted or top-dose-only effect; inactive = no such curve, though single readings can be large or run the other way; note: potency is the fitted concentration of half-maximal effect; the source files actives as falling curves though it sought activators and does not explain the sign; nearly all actives have a fitted effect of over 65% in size
Target sequence (P80244 whole entry, looked up): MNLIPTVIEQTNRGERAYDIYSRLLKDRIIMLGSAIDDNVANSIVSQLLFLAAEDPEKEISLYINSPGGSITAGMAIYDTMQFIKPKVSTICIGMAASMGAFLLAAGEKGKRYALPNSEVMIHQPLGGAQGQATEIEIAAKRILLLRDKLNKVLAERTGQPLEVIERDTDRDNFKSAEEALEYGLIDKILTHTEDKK
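Purified B. subtilis ClpP, 10 microg/mL final in Tris/HCl pH8 with KCl, BSA, glycerol and Tween-20, cleaved an Abz/nitrotyrosine-quenched decapeptide. Fluorescence (ex 320, em 430) was read at 0 and 20 min at room temperature. Delta was normalized to 5.8 microM ADEP and DMSO/no-enzyme controls.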
GLP-1R agonist – activates the human GLP-1 receptor; P43220; HEK293 GLP-1R CRE-luciferase, luminescence, 4-6 h; cells express a hypersensitive GLP-1R form; Potency, µM (top dose mostly 45.6 µM), for inactives: at the highest dose activation, actives largely listed as activators; 380,000 compounds, 0.007% hits; note: potency is the fitted concentration of half-maximal effect; % of control where 0% means no effect
Starred values were filed as active, the others as inactive; ? = inconclusive; nt = no result given; ! = repeats disagree. Most compounds without a hit are left out; they make up all but 5.7% or so of the library. Unless noted, calls come from the whole dose curve; as a rule, active = well fitted curve in the direction sought with a large enough effect; inconclusive = small, poorly fitted or top-dose-only effect, or another doubt; inactive = no such curve, though single readings can be large; an effect the other way counts as inactive or inconclusive.

SMILES	GLP1R inv ag	HEK293 tox	D3 ag	DRD3 antagonist	ClpP mod	GLP-1R agonist
COc1ccccc1N1CCN(C/C(C)=C/c2ccccc2)CC1	-40%	-11%	-71	-89*	-1%	-9%
COc1ccc(-c2nc(-c3ccccc3)nc(N3CCN(C)CC3)c2C#N)cc1	31%	1%	-12	-85*	0%	-9%
CC(=O)NCN1CCN(CNC(C)=O)CC1	2%	1%	2	7	25µM*	1%
CC(=O)c1ccc(OCC(O)CN(C)CCOc2ccc(Br)cc2)cc1 (configuration not stated)	10µM*	10%	-6	-2	nt	0%
COc1ccccc1N1CCN(c2nc3ccccc3nc2C(C#N)C(=O)OC(C)C)CC1 (configuration not stated)	11µM*	-23%	6	16	1%	-5%
Cc1cnc(/C=C/c2ccc(N(C)C)cc2)cn1	nt	nt	nt	nt	5%	nt
Cc1ccc2oc(C(=O)N(Cc3ccccc3)C3CCS(=O)(=O)C3)c(C)c2c1 (configuration not stated)	?	-21%	9	3	-1%	21%
Cc1nn(-c2ccccc2)c2c1N(CC(=O)N1CCN(c3cccc(Cl)c3)CC1)C(=O)CS2	3%	3%	1	nt	-3%	nt
C#C[C@]1(OC(C)=O)CC[C@H]2[C@@H]3CCC4=C/C(=N/O)CC[C@@H]4[C@H]3CC[C@@]21CC	nt	nt	37*	nt	nt	-1%
CCCCCCCCCn1c2c(c(=N)c3c1CCC3)CCC2	?	?	-3	-56*	0%	-36%
Cc1nc(Nc2ccc(Cl)c(Cl)c2)sc1C(=O)Nc1ccccc1	?	?	4	4	?	1%
C[C@H]1COc2cccc(N(C)CCO)c2S(=O)(=O)N1	18%	-3%	6	6	-1%	-2%
COC(=O)c1cc2oc3ccccc3c2n1Cc1ccccn1	4.5µM*	-15%	6	58	?	13%
CC(=O)N=c1sc2ccccc2n1C	12%	13%	-11	-5	1%	-11%
COc1ccc(S(=O)(=O)N2CCN(Cc3nc4ccc(C)cc4o3)CC2)cc1Cl	?	21%	-21	nt	-4%	nt
CCNC(=O)C1(C)CCN(Cc2ccc(C(F)(F)F)cc2)C1 (configuration not stated)	-3%	0%	3	-5	1%	0%
Cc1cccc(C)c1-c1ccc(CN2C(CC(C)C)C(=O)N(Cc3cn(CC4CCCCC4)nn3)CCS2(=O)=O)cc1 (configuration not stated)	?	-3%	14	18	0%	1%
COC(=O)c1cc2oc3ccccc3c2n1CC(=O)Nc1cccc(SC)c1	6%	5%	-11	nt	4%	nt
CC(C)(C)NC[C@H](O)COc1nsnc1N1CCOCC1	2%	4%	-42	-54*!	-3%	-5%
Cc1nc2ccccc2c2oc(C(=O)NCCCN3CC(C)CC(C)C3)cc12 (configuration not stated)	?	?	-17	-65*	4%	-1%
CCN(CC)c1ccc2cc(-c3nc(-c4ccccc4)no3)c(=O)oc2c1	31%	58%	13	nt	-20%	nt
COc1cc(OC)c(NC(=O)c2noc3c2CSc2ccccc2-3)cc1Cl	-12%	1%	34*	nt	-2%	nt
O=C(COc1ccccc1)N1CCN(C(=O)c2ccco2)CC1	27%	1%	3	11	1%	-5%
Cc1cccn2c(=O)c3cc(C(=O)NC(C)C)n(C)c3nc12	18%	-11%	9	nt	4%	nt
S=C(Nc1ccc(Cl)cc1Cl)NC1CCN(Cc2ccccc2)CC1	?	-7%	-6	-28	-2%	5%
SMILES	GLP1R inv ag	HEK293 tox	D3 ag	DRD3 antagonist	ClpP mod	GLP-1R agonist
Cc1ccc(NNC(=O)C(O)(c2cccc(C(F)(F)F)c2)c2cccc(C(F)(F)F)c2)cc1	3.2µM*	?	-6	-7	0%	-29%
Cc1ccc(CN(C(=O)N2CCN(C)CC2)S(=O)(=O)c2ccc(C)cc2)cc1	17%	13%	4	9	-2%	2%
COc1ccc(-c2nnc(SCC(=O)Nc3nc4ccccc4s3)n2C)cc1	-14%	1%	0	9	-1%	-6%
CCc1ccc(NC(=O)CN2C(=O)c3cccc4cccc2c34)cc1	3%	-12%	6	nt	4%	nt
CC(C)NC(=O)c1ccc(CSc2nc3ccncc3n2Cc2cccc(F)c2)cc1	-15%	-3%	3	nt	-4%	nt
COc1ccc(/C=C/C(=O)O)cc1S(=O)(=O)NCc1ccco1	-4%	-7%	-7	1	-3%	-1%
CCOC(=O)c1c(-c2ccccc2)oc2ccc(O)cc12	?	-5%	7	3	-14%	20%
CN1CCN(c2cc(-c3ccccc3)nc3cc(-c4ccc(F)cc4)nn23)CC1	?	1%	-21	-16	22µM*	15%
Cc1ccc(Nc2c(-c3ccc(C)cc3)nc3ccc(C)cn23)cc1	15%	-9%	-16	nt	?	nt
CCOc1ccc(/C=C2\CCC(C3CCCC3)C2=O)cc1 (configuration not stated)	12%	-5%	6	5	nt	1%
Cc1ccc(Sc2ncccc2COC(=O)Nc2ccccc2)cc1	7.9µM*	-2%	7	3	-1%	0%
O=C1C(=O)C(c2ccccc2)C(=O)C1c1ccccc1 (configuration not stated)	?	-7%	87*	-20	nt	-3%
Cc1ccc(C(=O)c2ccccc2C(=O)OCC(=O)Nc2ccc(SC(F)F)cc2)cc1	8.9µM*	7%	-3	1	-1%	-7%
CN(C)S(=O)(=O)c1ccc(NC(=O)CSc2ncnc3ccccc23)cc1	?	1%	-4	30	?	8%
CCOC(=O)c1c(NC(=O)c2cc3nc(-c4ccc(OC)cc4)cc(C(F)(F)F)n3n2)sc2c1CCC(C)C2 (configuration not stated)	2%	0%	-13	nt	32µM*	nt
COc1ccc(-c2nnc(SCc3cc(=O)c4cc(C)cc(C)c4[nH]3)n2C)cc1	2%	5%	1	nt	-4%	nt
O=C(Nc1c2c(nn1-c1ccc(Cl)cc1)CS(=O)(=O)C2)c1ccccc1F	38%	2%	23	nt	2%	4%
C[C@@H]1Cc2[nH][nH]c(=O)c2[C@H](C)O1	2%	5%	-1	5	2%	-4%
CCC(=O)N1CCc2cc(S(=O)(=O)NCCC(=O)Nc3ccc(CC)cc3)ccc21	15%	-4%	3	nt	-2%	nt
O=C(N/N=C/c1cccc2ccccc12)c1n[nH]c2c1CCCC2	1.1µM*	-25%	-2	-28	nt	12%

Compound activity deposited in PubChem BioAssay by National Center for Advancing Translational Sciences (NCATS).
